# Rango-impB inh – Rango-importin beta binding inhibition; Q14974; Rango CFP/YFP FRET sensor + importin beta, 45 min; Potency, µM (titrated, usually from 92.2 µM), inactives show top-dose inhibition of complex formation; actives 0.031% (n = 340,000); AID 540263; calls by dose curve;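 also: 0% = DMSO wells and 100% = buffer wells lacking importin beta; nearly all actives have a fitted effect of over 15% in size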
#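 Inhibition scored from the CFP 486 nm/YFP 530 nm FRET ratio 45 min after adding 0.125 microM importin beta to 50 nM Rango biosensor preincubated 5 min with compound (room temperature, PBS with DTT, Tween-20, BSA). No-importin wells as positive control.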
# ALOX12 inh – blocks human arachidonate 12S-lipoxygenase. P18054. purified 12hLO, xylenol orange hydroperoxide absorbance. Potency, µM (doses to about 108 µM), inactives show at the highest dose activity change, negative = inhibition, usual class: inhibitors. actives 1.1% (n = 580,000); also: % is scaled to controls: 0 for no effect and ±100 for the full control effect
#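 Hydroperoxide product was detected by ferrous iron/xylenol orange as the 573 to 405 nm absorbance ratio. Arachidonic acid at 40 uM (final) was turned over for 30 min at room temperature by 150 nM human 12hLO, pH 7.0 Hepes buffer, after 15 min compound preincubation.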
# Rango release inh – inhibitors of RanGTP-induced Rango-importin beta complex dissociation. actives 0.071% (n = 340,000). Biochemical FRET Rango-importin beta, RanGTP-induced dissociation. Potency, µM (titrated, usually from 46.1 µM), without a hit: top-dose activity change, negative = inhibition. O95149+P62826; calls by dose curve; also: % of control where 0% means no effect; nearly all actives have a fitted effect of over 45% in size
#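 Rango/importin beta premix (0.1/0.25 uM final), PBS + 1 mM DTT + 0.02% Tween-20 + 0.1% BSA; cpd 5 min RT; FRET pre-read; + RanGTP-RCC1 (0.6 uM Ran, 2 mM GTP, 0.2 uM RCC1); 45 min RT; FRET post-read, ex 430, em 486/530 nm.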
# TDP1 block – blocks human tyrosyl-DNA phosphodiesterase 1; Potency, µM (highest dose often 130 µM), without a hit: at the highest dose activity change, negative = inhibition, most hits filed as inhibitors; recombinant TDP1, AlphaScreen DNA substrate cleavage; actives 0.28% (n = 350,000); also: % is scaled to controls: 0 for no effect and ±100 for the full control effect; nearly all actives have a fitted effect of over 40% in size
#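 Enzyme-compound mixtures sat 15 min at room temperature, followed by a 5 min reaction with 15 nM final substrate and 10 min with AlphaScreen beads. Recombinant human Tdp1 was used at 1 nM final.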
# ClpP mod – qHTS Assay for Activators of ClpP; ATP-dependent Clp protease proteolytic subunit (Bacillus subtilis (strain 168)), P80244; purified B. subtilis ClpP, FRET peptide cleavage, 20 min; Potency, µM (top dose mostly 57.5 µM), inactives show at the top dose activity change, negative = active; actives 1.9% (n = 340,000); AID 651965, 2013; active = well fitted falling curve with a large enough effect; inconclusive = small, poorly fitted or top-dose-only effect; inactive = no such curve, though single readings can be large or run the other way; also: the source files actives as falling curves though it sought activators and does not explain the sign; nearly all actives have a fitted effect of over 65% in size
# Target sequence (P80244 whole entry, looked up): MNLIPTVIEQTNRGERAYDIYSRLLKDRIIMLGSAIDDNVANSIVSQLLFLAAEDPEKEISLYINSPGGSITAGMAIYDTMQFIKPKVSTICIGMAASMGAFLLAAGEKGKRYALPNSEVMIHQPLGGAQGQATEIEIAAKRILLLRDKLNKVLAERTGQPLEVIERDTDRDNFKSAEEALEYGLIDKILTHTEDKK
#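 Buffer: 100 mM Tris/HCl pH8, 100 mM KCl, 0.05% low protease BSA, 2.5% glycerol, 0.01% Tween-20. ClpP 10 microg/mL final; 20 min RT; delta FRET normalized to ADEP and DMSO controls.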
# TSG101-PTAP inh – blocks PTAP/TSG101 interaction to inhibit HIV-1 budding; Fluorescence polarization, FITC-PTAP peptide / Tsg101 binding; AID 493005; 340,000 tested, under 10 active; Potency, µM (doses to about 115 µM), for the others: at the highest dose activity change, negative = inhibition, hits mostly inhibitors; active = well fitted inhibition curve with a large enough effect in the main read-out, with a control signal flat, not every such curve was filed as active; inconclusive = small, poorly fitted or top-dose-only effect, or effect the other way, or a change in a side signal; inactive = no such curve, though single readings can be large or run the other way; also: % of control where 0% means no effect
# Target sequence (Q99816 whole entry, looked up): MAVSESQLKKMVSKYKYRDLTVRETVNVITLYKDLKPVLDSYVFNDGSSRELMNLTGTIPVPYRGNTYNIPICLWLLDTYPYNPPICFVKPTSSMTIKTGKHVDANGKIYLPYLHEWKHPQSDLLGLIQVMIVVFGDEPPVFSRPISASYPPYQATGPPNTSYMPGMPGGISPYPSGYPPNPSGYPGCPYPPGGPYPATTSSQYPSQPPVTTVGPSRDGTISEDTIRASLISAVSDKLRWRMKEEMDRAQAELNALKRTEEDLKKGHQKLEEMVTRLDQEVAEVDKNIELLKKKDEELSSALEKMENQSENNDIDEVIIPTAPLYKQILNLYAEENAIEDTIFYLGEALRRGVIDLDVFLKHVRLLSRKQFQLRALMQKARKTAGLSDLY
#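 Tsg101 binding domain (10 uM final) was mixed with compound and a FITC-labeled PTAP peptide (50 nM final) in HEPES pH 7.5 buffer with NaCl, Tween 20, EDTA and TCEP; fluorescence polarization was read after 20 min at r.t.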
# An asterisk follows results filed as active; i = inactive; ? = inconclusive; · = no result shown; [ ] = dose if it differs, or a comment. The list is not random: actives were taken first. Their share in the collection is about 2.4%. Unless noted, calls follow the shape of the dose curve; as a rule, active = well fitted curve in the direction sought with a large enough effect; inconclusive = small, poorly fitted or top-dose-only effect, or another doubt; inactive = no such curve, though single readings can be large; an effect the other way counts as inactive or inconclusive. Potency is read from the fitted curve at half-maximal effect.
SMILES,Rango-impB inh,ALOX12 inh,Rango release inh,TDP1 block,ClpP mod,TSG101-PTAP inh
CCn1nnc(NC(=O)Cc2ccc(Cl)cc2)n1,-4.1%,i,1.6%,0.0%,33.7%,-2.1%
CCOc1cc(C2CC(=O)Nc3cc(OC)cc(OC)c32)ccc1OC(C)C (stereo not drawn),·,-44.5%,·,·,·,·
O=C(Cn1nnc2sc(-c3ccccc3)cc2c1=O)Nc1ccc(F)c(Cl)c1,·,-26.2%,·,·,·,·
Cc1ccc(O)c2ncccc12,·,·,·,9.1%,·,·
CCOc1ccc(-c2cn3c(n2)sc2cc(C(=O)NCCc4ccc(OC)c(OC)c4)ccc23)cc1,·,?,·,3.9%,35.5µM*,·
Fc1ccc(Cn2cccc2C2=NC(c3ccccc3)CO2)cc1 (stereo not drawn),-2.2%,-14.9%,-23.1%,4.6%,20µM*,-0.3%
Cc1onc(-c2c(F)cccc2Cl)c1C(=O)NCc1ccc2c(c1)OCO2,-1.1%,397.4%,-9.2%,1.1%,28.2µM*,-1.0%
Cc1ccccc1-c1n[nH]c(=S)n1/N=C/C=C/c1ccco1,?,?,?,·,-0.5%,1.6%
c1ccc(-c2ccnc(NCCc3c[nH]c4ccccc34)n2)nc1,·,104.6%,·,·,·,·
Cn1nnc(NC(=S)NC(=O)c2cccc3ccccc23)n1,-2.5%,0.631µM*,10.3%,4.6%,·,-0.4%
Cc1ccc2cc(CN(Cc3ccc4c(c3)OCO4)Cc3nnnn3Cc3ccco3)c(=O)[nH]c2c1,-1.4%,-52.8%,-9.6%,4.2%,-10.7%,0.0%
CC1(C)CC(=O)c2cc(OCC(=O)N3CCOCC3)ccc2O1,-1.1%,8.9%,-18.1%,0.0%,28.2µM*,-4.8%
COc1cccc(C(=O)N2CCN(c3cc(-c4ccc(Cl)cc4)[nH]n3)CC2)c1OC,·,6.1%,·,·,·,·
Cc1ccc(S(=O)(=O)Nc2ccc(SC(F)F)cc2)c(C)c1,0.7%,15.8µM*,0.8%,5.5%,?,-0.3%
COC(=O)C1=C(C)N(Cc2ccc(Cl)cc2)C(=S)NC1c1ccc(Br)cc1 (stereo not drawn),·,31.6µM*,·,·,·,·
NC(=O)COc1ccc2cc(-c3ccccc3)c(=O)oc2c1,?,4.6%,-9.8%,0.7%,4.0%,0.1%
CC[N+]1(CC)CC2CCC(C)(C1)C2(C)C (stereo not drawn),-0.9%,44.7µM*,-21.3%,2.5%,-4.4%,-7.5%
COc1ccc(CC(=O)Nc2ccc([C@@H](O)[C@H]3COCC(=O)N3C)cc2)cc1,·,24.4%[176 µM],·,·,·,·
Cc1ccc(-c2cc(C(=O)NCCc3ccccn3)c3ccccc3n2)c(C)c1,-0.2%,-1.5%,0.2%,-0.6%,28.2µM*,-2.8%
O=C(O)CSc1c2c(nc3cc(C(=O)Nc4ccc(F)c(Cl)c4)ccc13)CCCC2,0.2%,0.0%,29.2%,56.2µM*,0.3%,-8.6%
CSc1ccc2[nH]c(=O)cc(C)c2c1,0.7%,0.0%,-0.3%,4.2%,35.5µM*,-2.8%
Cc1cccc(C)c1-n1nnnc1C(C1CC1)N1CCN(C/C=C/c2ccccc2)CC1 (stereo not drawn),·,-24.8%,·,·,-4.0%,·
COC(=O)C(N)Cc1ccc(O)c(O)c1 (stereo not drawn),-0.3%,6.31µM*,-2.4%,?,-1.8%,-0.7%
O=S(=O)(c1ccc2c(c1)CCC2)N1CCNCC1,5.7%,-0.1%,1.6%,-4.0%,28.2µM*,0.1%
CC1Cn2c(C(=O)NCc3ccccc3Cl)cc3cccc(c32)S1 (stereo not drawn),·,-5.9%,·,-5.6%,28.2µM*,·
SMILES,Rango-impB inh,ALOX12 inh,Rango release inh,TDP1 block,ClpP mod,TSG101-PTAP inh
CN(C)C[C@@H]1CN(c2ccncn2)C[C@H]1NC(=O)Cc1cccs1,·,71.2%,·,·,·,·
COc1ccccc1CCC(=O)N1CCC2(CC1)NC(=O)N(c1ccc(F)cc1)N2,·,3.16µM*,·,·,·,·
Fc1ccc(-c2ccc3ncc(Nc4cc(F)cc(N5CCOCC5)c4)n3n2)cc1,·,10.8%[176 µM],·,·,·,·
N#Cc1c(N)n(CCCN2CCOCC2)c2nc3ccccc3nc12,?,-12.0%[57.4 µM],?,3.1%,4.47µM*,-10.6%
CC1Sc2ccccc2N(Cc2ccc(OC(F)(F)F)cc2)C1=O (stereo not drawn),·,10.8%,·,·,-1.4%,·
O=C(Nc1cccc(S(=O)(=O)N2CCOCC2)c1)c1sc2ccccc2c1Cl,·,-7.2%,·,·,·,·
O=C(Nc1c(N2CCCC2)c2ccccc2oc1=O)c1cccc(Cl)c1,·,-36.5%,·,·,·,·
COc1cc(/C=N/NC(=O)c2ccncc2)cc2c1OCO2,0.4%,19.1%,-0.5%,·,0.4%,-11.2%
O=C1CSC(=S)N1N=Cc1ccc(Cl)cc1Cl,0.0%,35.5µM*,-5.5%,·,-1.8%,-17.9%
CCC(C)c1ccccc1NC(=O)COC(=O)c1ccc2[nH]c3c(c2c1)CCCC3 (stereo not drawn),3.0%,-24.6%,-9.4%,7.1%,31.6µM*,-1.3%
Cc1[nH]n(-c2ccccc2)c(=O)c1C(c1cccc([N+](=O)[O-])c1O)c1c(C)[nH]n(-c2ccccc2)c1=O,8.7%,25.1µM*,-8.5%,-1.9%,-1.7%,-4.0%
CC1(C)OC(=O)N(CC(=O)N2CCC(Cc3noc(C4CC4)n3)CC2)C1=O,·,-1.7%,·,·,·,·
Cc1ccc(NC(=O)c2cn(-c3ccc4c(c3)OCCO4)nn2)cc1Cl,·,-29.5%,·,·,·,·
COC(=O)c1ccc(NC(=O)CN(C2CCCCC2)S(C)(=O)=O)cc1,-0.2%,22.6%,17.2%,2.2%,0.708µM*,-4.6%
COc1cc(/C=C/c2ccc3cccc(OC)c3n2)ccc1OC(C)=O,·,-4.2%,·,·,·,·
Cc1cccn2c(=O)c3cc(C(=O)O)n(C)c3nc12,?,?,?,5.1%,31.6µM*,-7.5%
COC(=O)c1c(-c2cc(C)ccc2C)csc1NC(=O)C1CC=CCC1C(=O)O (stereo not drawn),-1.0%,-10.5%,-0.8%,·,0.5%,-1.8%
Cc1ccc(-n2[nH]c(CSc3nnnn3-c3ccccc3)cc2=O)cc1,·,50.1µM*,·,·,·,·
CC(C)(C)C(=O)n1nc(-c2ccccc2)oc1=O,2.1%,-11.2%,-8.8%,2.6%,31.6µM*,-7.5%

# Screening data (PubChem)
